Experimental data from the supplement of paper PMC11732987, “Enantioselective OTUD7B fragment discovery through chemoproteomics screening and high-throughput optimisation” (Communications Chemistry, 2025).

Columns and labels:
Assay in all cases: log2 ratio of Biotin-Ahx-Ub-VS probe labelling (fragment/DMSO); higher = less target engagement (more negative = stronger competition), active = hit call of the paper (q ≤ 0.05, log2 ratio ≤ -1)
Settings in all cases: compound concentration: 200 uM; treatment time: 3 h
USP34 = USP34 (UniProt Q70CQ2)
Summary of the method: (§1)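 The table lists average log2 ratios of fragment over vehicle, from an unpaired t-test on global-median-normalised Spectronaut label-free quantities. Proteins with ≥2 unique peptides were used. Samples were HEK293T lysate (495 µg) treated in triplicate with fragment at 200 µM or vehicle for 3 h, then with Biotin-Ahx-Ub-VS (0.5 µM final) for 1 h, with labelled DUBs NeutrAvidin-enriched and run by diaPASEF LC-MS/MS.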

USP36 = biological target: T1, USP36 (UniProt Q9P275)
T1 sequence (whole entry): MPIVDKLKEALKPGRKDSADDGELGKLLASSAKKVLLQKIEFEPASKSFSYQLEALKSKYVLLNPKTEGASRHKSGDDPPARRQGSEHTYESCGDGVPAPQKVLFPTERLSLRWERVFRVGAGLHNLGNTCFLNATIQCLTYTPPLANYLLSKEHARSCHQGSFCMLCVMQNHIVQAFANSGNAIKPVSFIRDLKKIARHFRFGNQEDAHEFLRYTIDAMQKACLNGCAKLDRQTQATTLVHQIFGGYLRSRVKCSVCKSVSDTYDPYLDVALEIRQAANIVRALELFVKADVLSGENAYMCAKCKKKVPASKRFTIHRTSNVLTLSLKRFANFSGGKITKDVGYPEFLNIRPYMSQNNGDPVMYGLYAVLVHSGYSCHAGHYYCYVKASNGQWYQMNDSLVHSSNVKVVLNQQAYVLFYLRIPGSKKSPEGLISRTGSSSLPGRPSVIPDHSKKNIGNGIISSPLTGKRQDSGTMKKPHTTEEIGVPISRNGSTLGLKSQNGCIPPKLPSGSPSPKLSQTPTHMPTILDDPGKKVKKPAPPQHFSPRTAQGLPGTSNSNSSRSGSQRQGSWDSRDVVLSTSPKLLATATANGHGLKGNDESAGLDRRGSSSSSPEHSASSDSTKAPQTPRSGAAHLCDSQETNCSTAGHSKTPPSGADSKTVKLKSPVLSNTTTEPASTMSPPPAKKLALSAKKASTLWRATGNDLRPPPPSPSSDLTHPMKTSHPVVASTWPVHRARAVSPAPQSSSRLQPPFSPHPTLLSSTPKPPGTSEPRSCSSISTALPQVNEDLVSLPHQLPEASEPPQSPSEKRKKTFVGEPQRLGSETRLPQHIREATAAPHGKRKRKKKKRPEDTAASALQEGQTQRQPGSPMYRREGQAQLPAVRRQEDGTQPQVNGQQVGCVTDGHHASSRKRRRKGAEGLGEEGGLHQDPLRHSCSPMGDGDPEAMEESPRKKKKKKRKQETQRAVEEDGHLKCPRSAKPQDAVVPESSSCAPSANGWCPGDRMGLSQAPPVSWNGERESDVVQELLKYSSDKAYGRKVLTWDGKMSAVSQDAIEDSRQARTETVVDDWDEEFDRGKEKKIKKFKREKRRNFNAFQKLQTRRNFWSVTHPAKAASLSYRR
Summary of the method: as §1

USP38 = biological target: T2, USP38 (UniProt Q8NB14)
T2 sequence (whole entry): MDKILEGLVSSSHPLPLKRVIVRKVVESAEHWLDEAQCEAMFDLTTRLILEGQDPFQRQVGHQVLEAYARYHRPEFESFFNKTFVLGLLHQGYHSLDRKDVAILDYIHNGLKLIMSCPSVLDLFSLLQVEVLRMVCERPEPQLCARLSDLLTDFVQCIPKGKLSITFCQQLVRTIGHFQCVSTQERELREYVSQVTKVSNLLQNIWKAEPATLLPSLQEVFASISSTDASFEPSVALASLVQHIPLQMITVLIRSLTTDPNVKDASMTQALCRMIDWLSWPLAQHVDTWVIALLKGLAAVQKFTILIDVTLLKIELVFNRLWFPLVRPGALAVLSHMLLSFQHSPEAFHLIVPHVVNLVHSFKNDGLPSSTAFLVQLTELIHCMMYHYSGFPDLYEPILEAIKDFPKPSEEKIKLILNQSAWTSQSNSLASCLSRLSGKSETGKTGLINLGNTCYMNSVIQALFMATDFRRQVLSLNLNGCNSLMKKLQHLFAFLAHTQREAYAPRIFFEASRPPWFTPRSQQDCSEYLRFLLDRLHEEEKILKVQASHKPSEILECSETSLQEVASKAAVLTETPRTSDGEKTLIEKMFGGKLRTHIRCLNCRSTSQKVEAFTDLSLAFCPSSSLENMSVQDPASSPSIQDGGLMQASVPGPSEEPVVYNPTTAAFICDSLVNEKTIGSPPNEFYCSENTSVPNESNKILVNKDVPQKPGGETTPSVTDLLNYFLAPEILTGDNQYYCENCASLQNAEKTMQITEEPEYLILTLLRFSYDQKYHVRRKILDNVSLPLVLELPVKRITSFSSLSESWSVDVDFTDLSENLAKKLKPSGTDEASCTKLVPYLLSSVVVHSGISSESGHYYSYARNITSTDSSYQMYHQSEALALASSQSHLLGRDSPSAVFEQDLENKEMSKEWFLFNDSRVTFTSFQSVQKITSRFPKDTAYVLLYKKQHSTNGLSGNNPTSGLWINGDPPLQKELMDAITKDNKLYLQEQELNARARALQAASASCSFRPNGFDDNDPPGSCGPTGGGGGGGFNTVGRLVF
Summary of the method: as §1

USP39 = biological target: T3, USP39 (UniProt Q53GS9)
T3 sequence (whole entry): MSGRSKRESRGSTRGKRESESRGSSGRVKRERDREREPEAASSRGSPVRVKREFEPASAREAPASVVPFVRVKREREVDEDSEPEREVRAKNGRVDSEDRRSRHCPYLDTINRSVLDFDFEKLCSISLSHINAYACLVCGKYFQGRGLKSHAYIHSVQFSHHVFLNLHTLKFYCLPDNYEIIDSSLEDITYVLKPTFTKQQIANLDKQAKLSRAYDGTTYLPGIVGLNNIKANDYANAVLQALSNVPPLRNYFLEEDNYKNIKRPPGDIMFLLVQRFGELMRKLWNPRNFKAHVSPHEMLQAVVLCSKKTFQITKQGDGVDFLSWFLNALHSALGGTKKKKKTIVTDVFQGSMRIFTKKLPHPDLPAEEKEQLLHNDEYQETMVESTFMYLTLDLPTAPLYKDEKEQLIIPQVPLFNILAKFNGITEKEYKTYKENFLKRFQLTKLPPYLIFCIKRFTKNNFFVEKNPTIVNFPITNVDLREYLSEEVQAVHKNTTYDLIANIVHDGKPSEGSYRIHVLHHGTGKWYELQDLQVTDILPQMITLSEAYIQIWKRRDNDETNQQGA
Summary of the method: as §1

USP4 = biological target: T4, USP4 (UniProt Q13107)
T4 sequence (whole entry): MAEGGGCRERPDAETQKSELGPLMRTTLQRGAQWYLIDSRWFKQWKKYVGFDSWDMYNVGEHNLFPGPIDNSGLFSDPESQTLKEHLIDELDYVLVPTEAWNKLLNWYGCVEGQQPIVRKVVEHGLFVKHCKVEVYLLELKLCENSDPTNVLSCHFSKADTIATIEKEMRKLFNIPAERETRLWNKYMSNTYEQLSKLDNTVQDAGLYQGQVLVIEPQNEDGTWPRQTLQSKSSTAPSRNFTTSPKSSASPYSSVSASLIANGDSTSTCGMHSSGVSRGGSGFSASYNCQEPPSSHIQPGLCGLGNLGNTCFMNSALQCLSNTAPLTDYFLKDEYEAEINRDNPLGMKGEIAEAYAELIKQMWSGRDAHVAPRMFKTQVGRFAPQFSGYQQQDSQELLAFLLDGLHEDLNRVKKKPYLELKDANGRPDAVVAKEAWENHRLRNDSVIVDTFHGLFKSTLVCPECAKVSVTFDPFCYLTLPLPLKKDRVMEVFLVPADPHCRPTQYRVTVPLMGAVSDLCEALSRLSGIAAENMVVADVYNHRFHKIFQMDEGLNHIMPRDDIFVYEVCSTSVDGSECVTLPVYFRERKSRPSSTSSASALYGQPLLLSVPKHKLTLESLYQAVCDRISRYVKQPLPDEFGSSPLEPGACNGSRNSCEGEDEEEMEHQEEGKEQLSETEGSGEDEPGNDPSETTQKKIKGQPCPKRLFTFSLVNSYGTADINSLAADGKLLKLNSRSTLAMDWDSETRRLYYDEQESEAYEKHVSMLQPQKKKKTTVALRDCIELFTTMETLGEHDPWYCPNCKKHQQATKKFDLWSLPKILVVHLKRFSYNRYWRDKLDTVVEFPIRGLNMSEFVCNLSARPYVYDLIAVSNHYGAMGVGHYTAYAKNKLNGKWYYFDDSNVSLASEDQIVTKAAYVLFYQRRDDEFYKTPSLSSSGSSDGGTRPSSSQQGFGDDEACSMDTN
Summary of the method: as §1

Measured: log2 ratio of Biotin-Ahx-Ub-VS probe labelling

USP34, sequence (Q70CQ2 whole entry, the tested form may be a part): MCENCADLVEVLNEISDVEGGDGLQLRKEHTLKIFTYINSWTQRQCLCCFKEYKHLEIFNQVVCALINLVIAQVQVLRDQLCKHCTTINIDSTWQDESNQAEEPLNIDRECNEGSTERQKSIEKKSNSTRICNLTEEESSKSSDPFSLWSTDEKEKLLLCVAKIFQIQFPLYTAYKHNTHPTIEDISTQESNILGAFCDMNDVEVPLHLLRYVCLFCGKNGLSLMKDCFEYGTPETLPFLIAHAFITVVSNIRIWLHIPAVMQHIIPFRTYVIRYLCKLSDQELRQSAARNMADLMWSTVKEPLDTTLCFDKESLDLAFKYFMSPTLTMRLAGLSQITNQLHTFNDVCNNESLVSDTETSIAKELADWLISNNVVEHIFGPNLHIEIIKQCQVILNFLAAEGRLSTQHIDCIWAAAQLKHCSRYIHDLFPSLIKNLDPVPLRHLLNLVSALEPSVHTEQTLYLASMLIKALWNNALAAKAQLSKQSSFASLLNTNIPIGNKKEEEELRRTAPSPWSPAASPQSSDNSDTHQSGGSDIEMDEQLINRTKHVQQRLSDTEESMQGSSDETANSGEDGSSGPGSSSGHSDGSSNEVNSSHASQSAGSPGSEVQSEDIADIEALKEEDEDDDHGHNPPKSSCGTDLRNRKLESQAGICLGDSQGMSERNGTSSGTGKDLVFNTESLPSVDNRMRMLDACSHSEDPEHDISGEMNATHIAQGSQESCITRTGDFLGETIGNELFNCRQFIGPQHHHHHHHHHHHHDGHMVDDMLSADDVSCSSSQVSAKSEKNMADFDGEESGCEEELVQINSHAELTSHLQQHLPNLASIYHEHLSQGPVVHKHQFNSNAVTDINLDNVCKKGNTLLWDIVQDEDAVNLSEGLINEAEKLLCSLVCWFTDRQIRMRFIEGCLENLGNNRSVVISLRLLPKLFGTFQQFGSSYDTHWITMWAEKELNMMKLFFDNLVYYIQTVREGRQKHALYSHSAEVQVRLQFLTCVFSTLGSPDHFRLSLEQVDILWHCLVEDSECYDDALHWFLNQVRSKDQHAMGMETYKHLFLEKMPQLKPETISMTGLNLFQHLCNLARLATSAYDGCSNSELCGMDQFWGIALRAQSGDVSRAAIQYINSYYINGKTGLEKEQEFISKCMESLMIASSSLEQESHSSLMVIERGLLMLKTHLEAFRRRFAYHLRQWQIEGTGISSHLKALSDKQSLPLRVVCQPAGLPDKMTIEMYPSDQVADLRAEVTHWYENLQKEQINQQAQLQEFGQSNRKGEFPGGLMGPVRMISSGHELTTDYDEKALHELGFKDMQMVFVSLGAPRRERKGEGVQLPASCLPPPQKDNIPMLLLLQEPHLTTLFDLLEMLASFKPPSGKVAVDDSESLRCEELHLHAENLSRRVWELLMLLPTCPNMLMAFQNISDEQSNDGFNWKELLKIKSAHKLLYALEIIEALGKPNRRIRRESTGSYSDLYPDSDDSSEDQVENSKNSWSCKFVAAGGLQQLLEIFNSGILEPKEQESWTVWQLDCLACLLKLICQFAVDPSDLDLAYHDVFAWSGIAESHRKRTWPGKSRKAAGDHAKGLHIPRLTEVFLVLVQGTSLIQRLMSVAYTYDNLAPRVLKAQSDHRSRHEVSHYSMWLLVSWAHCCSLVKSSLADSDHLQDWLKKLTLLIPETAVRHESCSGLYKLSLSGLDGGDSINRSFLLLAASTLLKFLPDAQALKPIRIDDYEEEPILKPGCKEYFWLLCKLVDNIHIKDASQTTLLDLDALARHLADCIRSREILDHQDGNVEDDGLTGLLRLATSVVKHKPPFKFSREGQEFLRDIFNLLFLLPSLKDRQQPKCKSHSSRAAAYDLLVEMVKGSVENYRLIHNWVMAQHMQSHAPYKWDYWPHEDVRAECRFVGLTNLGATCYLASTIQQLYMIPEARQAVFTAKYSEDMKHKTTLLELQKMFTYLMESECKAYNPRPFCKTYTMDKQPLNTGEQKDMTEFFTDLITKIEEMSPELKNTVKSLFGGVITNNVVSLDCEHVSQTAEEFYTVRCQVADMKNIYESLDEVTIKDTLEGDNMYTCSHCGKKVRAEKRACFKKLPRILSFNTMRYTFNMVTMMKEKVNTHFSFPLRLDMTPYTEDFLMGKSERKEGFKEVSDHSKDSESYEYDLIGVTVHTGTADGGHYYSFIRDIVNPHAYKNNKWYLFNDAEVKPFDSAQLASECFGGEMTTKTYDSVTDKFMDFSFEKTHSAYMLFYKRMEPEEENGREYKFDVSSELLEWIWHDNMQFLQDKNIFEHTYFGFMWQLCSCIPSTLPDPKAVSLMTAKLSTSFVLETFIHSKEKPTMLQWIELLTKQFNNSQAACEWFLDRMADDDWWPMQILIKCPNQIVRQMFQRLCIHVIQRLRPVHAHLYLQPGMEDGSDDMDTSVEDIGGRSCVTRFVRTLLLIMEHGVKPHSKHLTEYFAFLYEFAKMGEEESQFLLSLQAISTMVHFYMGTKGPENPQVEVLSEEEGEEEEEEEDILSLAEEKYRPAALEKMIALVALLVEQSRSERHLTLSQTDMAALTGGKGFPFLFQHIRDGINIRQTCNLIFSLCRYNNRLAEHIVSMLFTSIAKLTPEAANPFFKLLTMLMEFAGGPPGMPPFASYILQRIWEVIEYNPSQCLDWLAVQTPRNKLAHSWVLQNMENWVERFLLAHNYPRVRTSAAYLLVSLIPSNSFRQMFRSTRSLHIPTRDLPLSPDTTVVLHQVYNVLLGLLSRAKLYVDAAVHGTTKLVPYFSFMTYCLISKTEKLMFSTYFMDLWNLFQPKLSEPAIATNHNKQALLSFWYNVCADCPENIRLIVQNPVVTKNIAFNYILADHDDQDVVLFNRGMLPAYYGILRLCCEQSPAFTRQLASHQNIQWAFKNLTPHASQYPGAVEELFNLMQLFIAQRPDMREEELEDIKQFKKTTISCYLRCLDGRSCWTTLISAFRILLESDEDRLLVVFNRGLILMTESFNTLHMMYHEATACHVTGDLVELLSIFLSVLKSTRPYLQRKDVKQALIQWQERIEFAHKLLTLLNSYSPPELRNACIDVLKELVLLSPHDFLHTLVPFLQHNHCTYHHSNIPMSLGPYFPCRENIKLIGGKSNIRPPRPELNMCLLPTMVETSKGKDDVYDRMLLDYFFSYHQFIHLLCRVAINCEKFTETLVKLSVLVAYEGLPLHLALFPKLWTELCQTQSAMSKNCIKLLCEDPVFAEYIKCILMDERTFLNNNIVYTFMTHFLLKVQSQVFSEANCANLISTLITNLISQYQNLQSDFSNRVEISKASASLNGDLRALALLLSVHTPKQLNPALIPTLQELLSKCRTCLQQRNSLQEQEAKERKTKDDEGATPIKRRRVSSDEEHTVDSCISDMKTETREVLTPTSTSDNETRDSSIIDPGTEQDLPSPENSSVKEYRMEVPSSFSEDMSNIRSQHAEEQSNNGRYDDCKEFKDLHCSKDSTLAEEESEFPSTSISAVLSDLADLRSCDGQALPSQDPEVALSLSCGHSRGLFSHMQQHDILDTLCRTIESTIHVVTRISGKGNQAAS

O=C(CCl)N1CCOC(CCc2ccccc2)C1 (stereo not given)
inactive: USP34 -0.338 | USP36 0.0399 | USP38 -0.227 | USP39 0.136 | USP4 -0.729
